Results as given in PubChem BioAssay (NCI).
About 83,000 compounds went through this panel and 20% of them were active in at least one assay; those are over-represented in the sample as a whole.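 Interpretation: 100, growth as untreated; towards 0, rising growth inhibition; 0, no net growth; 0 to -100, cell death. Compounds scoring below 10 were considered active.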 Values without a mark were called inactive. Calls of active or inactive are those of the source.

What was measured:
Experiment in all cases: NCI-60 one-dose screen, 48 h (100 = growth as untreated, 0 = no growth, -100 = all killed)
Details in all cases: 10 µM unless noted
NCI-H23 lung = tested on: NCI-H23 lung
NCI-H226 lung = tested on: NCI-H226 lung
NCI-H322M lung = tested on: NCI-H322M lung
HOP-62 NSCLC = tested on: HOP-62 NSCLC
NCI-H460 lung = tested on: NCI-H460 lung
HOP-92 NSCLC = tested on: HOP-92 NSCLC
NCI-H522 lung = tested on: NCI-H522 lung
A549/ATCC NSCLC = tested on: A549/ATCC NSCLC
786-0 renal = tested on: 786-0 renal
COLO 205 colon = tested on: COLO 205 colon
DU-145 prostate = tested on: DU-145 prostate
K-562 leukemia = tested on: K-562 leukemia
MALME-3M melanoma = tested on: MALME-3M melanoma
MDA-MB-231 breast = tested on: MDA-MB-231 breast
RXF 393 renal = tested on: RXF 393 renal
SF-268 CNS = tested on: SF-268 CNS
SF-295 CNS = tested on: SF-295 CNS
SF-539 CNS = tested on: SF-539 CNS
UACC-257 melanoma = tested on: UACC-257 melanoma
M14 melanoma = tested on: M14 melanoma

SMILES	growth (NCI-H23 lung)	growth (NCI-H226 lung)	growth (NCI-H322M lung)	growth (HOP-62 NSCLC)	growth (NCI-H460 lung)	growth (HOP-92 NSCLC)	growth (NCI-H522 lung)	growth (A549/ATCC NSCLC)	growth (786-0 renal)	growth (COLO 205 colon)	growth (DU-145 prostate)	growth (K-562 leukemia)	growth (MALME-3M melanoma)	growth (MDA-MB-231 breast)	growth (RXF 393 renal)	growth (SF-268 CNS)	growth (SF-295 CNS)	growth (SF-539 CNS)	growth (UACC-257 melanoma)	growth (M14 melanoma)
Cc1ccc(C(=O)Nc2cc(-n3cnc(F)c3)cc(C(F)(F)F)c2)cc1C#Cc1cnc2cccnn12	44.8%	44.4%	97.9%	85.7%	70.5%	57.5%	64.6%	66.5%	53.3%	68.5%	80.9%	-9.19% (active)	-3.1% (active)	49.2%	57.9%	91.6%	63.9%	3.39% (active)	58%	17.7%
CC[C@]12C=CCN3CC[C@@]4(c5ccc(OC)cc5N(C)[C@H]4[C@@](O)(C(=O)OC)[C@@H]1OC(=O)CCC[P+](c1ccc(OC)cc1)(c1ccc(OC)cc1)c1ccc(OC)cc1)[C@@H]32	-92.5% (active)	-80.3% (active)	-97.7% (active)	-81.6% (active)	-85.2% (active)	-82.9% (active)	-89.4% (active)	-91.4% (active)	-89.5% (active)	-64.4% (active)	-75.4% (active)	-1.75% (active)	-97.8% (active)	-97% (active)	-92.6% (active)	-34.3% (active)	-93.7% (active)	-98.9% (active)	-93.5% (active)	-88.4% (active)
S=C(Nc1ccccc1)Nc1ccc(OCc2nc3ccc(Cl)cc3[nH]2)cc1	88%	97.5%	89.5%	90.4%	88.2%	115%	61.1%	88.2%	94.5%	114%	96.4%	30.9%	92.4%	80%	85.1%	92.1%	93.7%	88.8%	105%	85%
O=C(Nc1ccc(-c2ccc3c(c2)NC(=O)/C3=C\c2ccc[nH]2)cc1)Nc1cccc(Cl)c1	-57.4% (active)	2.01% (active)	14.1%	-29.6% (active)	1.16% (active)	41.5%	-51.7% (active)	-3.34% (active)	-41.6% (active)	-58.6% (active)	24.6%	7.56% (active)	7.96% (active)	-23.1% (active)	-53.6% (active)	32%	-31% (active)	-79.8% (active)	22.3%	9.34% (active)
CS(=O)(=O)Nc1cccc(-n2cnc3cc(-c4ccc(O)cc4)ccc32)c1	35.3%	33%	53.1%	32.1%	20.3%	96.8%	25%	53.7%	44.7%	31.5%	29.2%	18%	27.3%	49.3%	-14.2% (active)	50.3%	32%	0.311% (active)	70.5%	26.2%
Cc1ccc2nc(SCc3ccccc3F)n(-c3ccccc3)c(=O)c2c1	93.9%	96.7%	97.1%	95%	105%	82.1%	87.8%	85.8%	94.9%	116%	108%	83.8%	118%	76.1%	104%	113%	89.5%	99.5%	106%	95.3%
Cc1ccc(C(=O)Nc2cc(-n3ccnc3)cc(C(F)(F)F)c2)cc1-n1cc(-c2cnc3cccnn23)nn1	82%	89.9%	113%	107%	97%	78.8%	102%	101%	103%	42.2%	111%	9.87% (active)	-7.64% (active)	31.5%	94.8%	120%	107%	84.7%	47.8%	25.4%
Cc1ccc(N=Nc2c(N)nn3c(-c4cc5cc(Br)ccc5oc4=O)ccnc23)cc1	21.7%	-26.3% (active)	83.6%	47.7%	34.9%	73.6%	11.7%	113%	56.8%	100%	52.8%	64.4%	82%	-11.1% (active)	-3.16% (active)	16%	49%	-46.5% (active)	121%	65.1%
